PubChem BioAssay (NCI)
Compounds without any hit were thinned out: in the full panel of roughly 83,000, 20% have a hit.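 For each line, cells grew in 96-well plates with the test compound present at a single concentration for 48 hours.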 The source made the active and inactive calls. Rule for the calls: active = growth percent below 10; inactive = the rest.

How the values were obtained:
Experiment in all cases: NCI-60 one-dose screen, 48 h (100 = growth as untreated, 0 = no growth, -100 = all killed)
DU-145 prostate = conditions: 10 µM unless noted
MALME-3M melanoma = conditions: 10 µM unless noted
MDA-MB-231 breast = conditions: 10 µM unless noted
RXF 393 renal = conditions: 10 µM unless noted
SF-268 CNS = conditions: 10 µM unless noted
SF-295 CNS = conditions: 10 µM unless noted
SF-539 CNS = conditions: 10 µM unless noted
M14 melanoma = conditions: 10 µM unless noted
HCT-15 colon = conditions: 10 µM unless noted
HT29 colon = conditions: 10 µM unless noted
SNB-75 CNS = conditions: 10 µM unless noted
SNB-19 CNS = conditions: 10 µM unless noted
U251 CNS = conditions: 10 µM unless noted
SK-MEL-5 melanoma = conditions: 10 µM unless noted
UACC-62 melanoma = conditions: 10 µM unless noted
LOX IMVI melanoma = conditions: 10 µM unless noted
SK-MEL-28 melanoma = conditions: 10 µM unless noted
UACC-257 melanoma = conditions: 10 µM
PC-3 prostate = conditions: 10 µM unless noted

Compound	growth (DU-145 prostate)	growth (MALME-3M melanoma)	growth (MDA-MB-231 breast)	growth (RXF 393 renal)	growth (SF-268 CNS)	growth (SF-295 CNS)	growth (SF-539 CNS)	growth (M14 melanoma)	growth (HCT-15 colon)	growth (HT29 colon)	growth (SNB-75 CNS)	growth (SNB-19 CNS)	growth (U251 CNS)	growth (SK-MEL-5 melanoma)	growth (UACC-62 melanoma)	growth (LOX IMVI melanoma)	growth (SK-MEL-28 melanoma)	growth (UACC-257 melanoma)	growth (PC-3 prostate)
COc1cc2c3c(n(CCCN4CCCCC4)c(=O)c2cc1OC)-c1cc2c(cc1C3=O)OCO2	-92.2% (active)	-78.5% (active)	-77.1% (active)	-73.9% (active)	-55.5% (active)	-75.6% (active)	-89.3% (active)	-89.5% (active)	-84.2% (active)	-96.9% (active)	-85.3% (active)	-72.3% (active)	-92.5% (active)	60.8% (inactive)	59.2% (inactive)	-74% (active)	-79.4% (active)		
C=C1C(=O)O[C@@H]2C[C@@H](C)[C@H](OC)CC(=O)[C@](C)(OC(C)=O)C[C@H](OC(=O)/C(C)=C\C)[C@@H]12	78.3% (inactive)	40.2% (inactive)	36.7% (inactive)	58.7% (inactive)	93.1% (inactive)	91.6% (inactive)	71.4% (inactive)	88.8% (inactive)	58.9% (inactive)	59.5% (inactive)	78.7% (inactive)	99.1% (inactive)	91.5% (inactive)			84.4% (inactive)		77.1% (inactive)	83.6% (inactive)
COc1cc2c3c(n(CCCN4CCCC4)c(=O)c2cc1OC)-c1cc2c(cc1C3=O)OCO2	-71.1% (active)	-76.5% (active)	-76.1% (active)	-75.9% (active)	-49.1% (active)	35.1% (inactive)	-83.2% (active)	-86.3% (active)	-61.7% (active)	-76% (active)	-74.6% (active)	-48.9% (active)	-96.2% (active)	87.5% (inactive)	73.9% (inactive)	-80.1% (active)	-74.1% (active)		
Clc1ccccc1/C=C/c1nn2c(-c3ccncc3)nnc2s1	103% (inactive)	100% (inactive)	101% (inactive)	109% (inactive)	98.7% (inactive)	98% (inactive)	98.3% (inactive)	85.7% (inactive)	96.4% (inactive)		105% (inactive)	99.6% (inactive)	106% (inactive)	99.3% (inactive)	94.3% (inactive)	98.1% (inactive)	103% (inactive)	121% (inactive)	97.2% (inactive)
COc1ccc([C@H]2[C@H](O)C(=O)N2c2cc(OC)c(OC)c(OC)c2)cc1	17.8% (inactive)	59.9% (inactive)	25% (inactive)	21.8% (inactive)	47.5% (inactive)	14.1% (inactive)	-20.3% (active)	10.3% (inactive)	9.24% (active)	-2.31% (active)	49.6% (inactive)	29% (inactive)	8.04% (active)	0.112% (active)	20.6% (inactive)	15.1% (inactive)	62.8% (inactive)		13.9% (inactive)
COCCOc1ccc(-c2csc(NC(C)=O)n2)cc1NS(=O)(=O)c1cccc2c(N(C)C)cccc12	98.3% (inactive)	83.9% (inactive)	80.2% (inactive)	91.7% (inactive)	96.2% (inactive)	95.9% (inactive)	90.9% (inactive)	94% (inactive)	94.5% (inactive)	89.3% (inactive)	94.2% (inactive)	71% (inactive)	99.5% (inactive)	78.8% (inactive)	60.8% (inactive)	98.4% (inactive)	83.1% (inactive)		68.5% (inactive)
COCCOc1ccc(-c2csc(NC(=O)CN3CCN(CCO)CC3)n2)cc1NS(=O)(=O)c1cccc2c(N(C)C)cccc12	92.5% (inactive)	40.1% (inactive)	79.3% (inactive)	65.1% (inactive)	90.5% (inactive)	70.3% (inactive)	61.9% (inactive)	-71.7% (active)	85% (inactive)	-68.5% (active)	88.6% (inactive)	62.2% (inactive)	49.1% (inactive)	86.5% (inactive)	80.5% (inactive)	11.8% (inactive)	30.8% (inactive)		76.1% (inactive)
CC1OC(O[C@@H]2C(O)C(CO)OC(O[C@H]3COC(O[C@H]4CC[C@]5(C)[C@H]6CC[C@]78OC[C@@]9(CC[C@](C)(C=O)C[C@H]97)[C@H](O)C[C@@]8(C)[C@]6(C)CC[C@H]5C4(C)C)[C@@H](OC4OC(CO)[C@@H](O)[C@@H](O)[C@@H]4O)[C@@H]3O)[C@H]2OC2OC[C@@H](O)[C@@H](O)[C@@H]2O)[C@@H](O)[C@@H](O)[C@H]1O (some centres undefined)	41.8% (inactive)	-69.7% (active)	-48.4% (active)	-36.2% (active)	-56.3% (active)	-59.2% (active)	1.77% (active)	-47.3% (active)	83.7% (inactive)	6.44% (active)		-49.2% (active)	-87.5% (active)			-5.38% (active)		-78% (active)	-80.5% (active)
COc1ccc2c(C3=C(c4cn(C)c5ccccc45)C(=O)NC3=O)coc2c1	31.1% (inactive)	97.1% (inactive)	30.4% (inactive)	-10.2% (active)	67.6% (inactive)	36.3% (inactive)	1.16% (active)	36.9% (inactive)	20% (inactive)	6.25% (active)		37.9% (inactive)	15.8% (inactive)	42.4% (inactive)	29.5% (inactive)	34.8% (inactive)	65.2% (inactive)		21.9% (inactive)
c1cncc(-c2cn3nc(-c4c[nH]c5ccccc45)sc3n2)c1	73% (inactive)	38.3% (inactive)	52.5% (inactive)	52.1% (inactive)	83.4% (inactive)	74.7% (inactive)	42.2% (inactive)	37% (inactive)	27.7% (inactive)	21.6% (inactive)	51.8% (inactive)	61.1% (inactive)	69.9% (inactive)	23.4% (inactive)	55.3% (inactive)	46.7% (inactive)	55.5% (inactive)		48.7% (inactive)
C=C1C(=O)O[C@@H]2/C=C(/C)C3=CC(=O)[C@@](C)(C[C@H](OC(=O)/C(C)=C\C)[C@@H]12)O3	8.26% (active)	-22.9% (active)	-16.8% (active)	-65% (active)	30.2% (inactive)	55.9% (inactive)	-19.4% (active)	-27.6% (active)	-2.86% (active)	-38.7% (active)	44.4% (inactive)	64.4% (inactive)	28.8% (inactive)			-44.8% (active)		-36.2% (active)	36.6% (inactive)
COc1cnc2c(c1)C(=O)c1c-2n(CCCNCC2CC2)c(=O)c2cc(F)ccc12	4.61% (active)	-12.2% (active)	-25.2% (active)	-47.5% (active)	14.6% (inactive)	-7.51% (active)	-65.6% (active)	15% (inactive)	0.625% (active)	-62.7% (active)	-7.63% (active)	4.94% (active)	-50.4% (active)	-82.8% (active)	-56.2% (active)	-59.4% (active)	22.8% (inactive)		9.61% (active)
C=C(C)C(=O)O[C@H]1C[C@@]2(C)OC(=CC2=O)/C(CO)=C\[C@H]2OC(=O)C(=C)[C@H]12	-25.2% (active)	-68.8% (active)	-54% (active)	-67.6% (active)	-13.8% (active)	32.6% (inactive)	-82.9% (active)	-34% (active)	-19.5% (active)	-12.2% (active)	-0.788% (active)	42.2% (inactive)	-17.7% (active)			-94.1% (active)		-34% (active)	-3.05% (active)
COc1ccc([C@H]2[C@H](O)C(=O)N2c2cc(OC)c(OC)c(OC)c2)cc1O	17.4% (inactive)	59.7% (inactive)	28.3% (inactive)	21.3% (inactive)	50.1% (inactive)	2.84% (active)	-16.3% (active)	7.13% (active)	1.4% (active)		45.3% (inactive)	29% (inactive)	1.09% (active)	0.345% (active)	27.9% (inactive)	17.1% (inactive)	62% (inactive)		8.59% (active)
CS(=O)(=O)c1ccc2c(c1)c1c(n2C(=O)c2ccc(Cl)cc2)CCCC1	36% (inactive)	43.7% (inactive)	39.9% (inactive)	-12.1% (active)	62.1% (inactive)	22.5% (inactive)	1.96% (active)	28.8% (inactive)	25.7% (inactive)		5.66% (active)	34.9% (inactive)	19.9% (inactive)	25.5% (inactive)	23.8% (inactive)	40.5% (inactive)	60.9% (inactive)	56.8% (inactive)	
COc1ccc([C@@H]2[C@@H](O)C(=O)N2c2cc(OC)c(OC)c(OC)c2)cc1	12.7% (inactive)	49.9% (inactive)	30.4% (inactive)	24% (inactive)	46.9% (inactive)	19.8% (inactive)	-7.72% (active)	12.5% (inactive)	12.4% (inactive)	1.28% (active)	50.7% (inactive)	31.6% (inactive)	4.38% (active)	-28.6% (active)	20.3% (inactive)	16.3% (inactive)	61% (inactive)		16.2% (inactive)
